# According to PubChem BioAssay (NCI):
# Compounds without any hit were thinned out: in the full panel of roughly 79,000, 15% have a hit. A number with no mark means an inactive call. Calls of active or inactive are those of the source. No stated cut-off is given here; in the data, active means growth inhibition above about 70%; inactive means the rest. Where a SMILES comes first, the peptide text is derived from it.
# Experiment: NCI Yeast Anticancer Drug Screen. Data for the cln2 rad14 strain (AID 165);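 further: 0% = growth equal to vehicle treated cultures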
# Settings: S. cerevisiae cln2 rad14 strain, at 50.0 µM, hits give high values
# Outline: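 Readout is yeast growth inhibition versus vehicle-treated controls, using a strain with cln2 and rad14 alterations exposed to compound.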
row,SMILES,growth inhibition
1,CCOC(=O)NC(C)=O,-16.3%
2,Cc1n[nH]c(=S)n1NC=O,-20.2%
3,CCCC(C)C(=O)O (centres undefined),23.1%
4,CCCCCCCCCCCCCCCCCCNC1=C(C)C(=O)C(NCCCCCCCCCCCCCCCCCC)=C(OCC)C1=O,-10.8%
5,COc1cc(O)c(C(=O)CC(C)=O)c(OC)c1,-0.9%
6,Cc1ccc(C(=O)c2c[nH]c(=O)[nH]c2=O)cc1,-6.5%
7,CC(=O)c1cc2c(Br)cccc2oc1=O,-3.3%
8,CC1N=C(c2ccccc2)SC1C (centres undefined),-49.4%
9,C/C(=N\N=C(\Cc1ccccc1)c1ccccc1)c1ccccc1,-25.2%
10,CC(C)CC(NC(=O)C(CCC(=O)O)NC(=O)CNC(=O)CNC(=O)C(CO)NC(=O)C(CC(C)C)NC(=O)C(NC(=O)C(CO)NC(=O)C(C)NC(=O)C(CCCNC(=N)N)NC(=O)C(C)NC(=O)CN)C(C)C)C(=O)NC(CC(=O)O)C(=O)NC(CCCNC(=N)N)C(=O)NC(Cc1c[nH]c2ccccc12)C(=O)NC(Cc1ccc(O)cc1)C(N)=O (centres undefined) (H-GARASVLSGGELDRWY-NH2; configuration not given here),8.4%
11,COc1ccc(C(C)=O)cc1CCCOC(C)=O,10.7%
12,COCc1ccc(C(C)(C)CC(C)(C)C)cc1,13.6%
13,CSc1nc(NN)c([N+](=O)[O-])c(SC)n1,-2.65%
14,O=c1oc2c(ccc3ccccc32)c(O)c1-c1cccc2ccccc12,99% (active)
